# Data reported in PubChem BioAssay.
# Key:
# [1] = molecular target: Tumor necrosis factor receptor superfamily member 10B (Homo sapiens) (UniProt O14763); assay: viability loss of caspase-8 NB7 cells with TRAIL – with/without TRAIL, luminescence panel, confirmation (AID 651596); details: NB7 neuroblastoma + caspase-8, TRAIL sensitization, NB7 Caspase-8, with TRAIL, mean of runs, at 10 µM, stronger effect = higher value
# [2] = as above; details: NB7 neuroblastoma + caspase-8, without TRAIL, NB7 Caspase-8, without TRAIL, mean of runs, at 10 µM
# Tumor necrosis factor receptor superfamily member 10B (Homo sapiens), sequence (O14763 whole entry, looked up): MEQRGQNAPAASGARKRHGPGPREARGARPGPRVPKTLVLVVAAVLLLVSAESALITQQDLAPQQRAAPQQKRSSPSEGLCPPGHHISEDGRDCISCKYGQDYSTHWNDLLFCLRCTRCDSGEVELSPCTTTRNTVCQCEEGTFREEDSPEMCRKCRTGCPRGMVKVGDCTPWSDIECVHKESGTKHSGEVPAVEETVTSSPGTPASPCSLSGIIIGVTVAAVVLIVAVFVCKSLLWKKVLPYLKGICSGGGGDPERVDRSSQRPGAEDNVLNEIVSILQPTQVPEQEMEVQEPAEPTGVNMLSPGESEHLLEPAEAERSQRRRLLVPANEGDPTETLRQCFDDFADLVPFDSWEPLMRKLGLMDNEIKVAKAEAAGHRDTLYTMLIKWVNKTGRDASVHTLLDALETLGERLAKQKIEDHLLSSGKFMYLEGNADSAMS
Structure (SMILES),activity [1] [%],activity [2] [%]
C/C(=N\NC(=O)c1ccccc1O)c1ccc(Br)s1,57.8,69.5
Cc1cc(C)c(C)c(S(=O)(=O)N2CCN(c3ncnc4ccccc34)CC2)c1C,40.2,40.1
COc1cccc2cc(-c3nc4ccccc4[nH]3)c(=O)oc12,64.5,61.1
OCC1OC(n2cnc3c(SCc4ccccc4)ncnc32)C(O)C1O (configuration not stated),59.9,67.1
Cc1cc(NC(=O)CSc2nnc(-c3ccc4c(c3)OCCO4)o2)no1,52.1,58.8
Cc1nn(-c2ccccc2)c(Cl)c1/C=N/NC(=O)c1[nH]ncc1Br,83.7,71.9
